This is a sample that favours compounds with a hit; in the whole collection about 4% have one here.
GALC G270D up – galactocerebrosidase G270D activity enhancement, cell-based. P54803. 145M-Twi-hGALC-G270D cells (Twitcher mouse brain line with human GALC G270D), HMU-beta-Gal fluorescence, 48 h. Potency, µM (top dose mostly 57.5 µM), most hits filed as activators. hit rate 0.1% among 45,000; also: potency is read from the fitted curve at half-maximal effect; 0% is about no effect; nearly all actives have a fitted effect of over 65% in size
Target sequence (P54803 whole entry G286D): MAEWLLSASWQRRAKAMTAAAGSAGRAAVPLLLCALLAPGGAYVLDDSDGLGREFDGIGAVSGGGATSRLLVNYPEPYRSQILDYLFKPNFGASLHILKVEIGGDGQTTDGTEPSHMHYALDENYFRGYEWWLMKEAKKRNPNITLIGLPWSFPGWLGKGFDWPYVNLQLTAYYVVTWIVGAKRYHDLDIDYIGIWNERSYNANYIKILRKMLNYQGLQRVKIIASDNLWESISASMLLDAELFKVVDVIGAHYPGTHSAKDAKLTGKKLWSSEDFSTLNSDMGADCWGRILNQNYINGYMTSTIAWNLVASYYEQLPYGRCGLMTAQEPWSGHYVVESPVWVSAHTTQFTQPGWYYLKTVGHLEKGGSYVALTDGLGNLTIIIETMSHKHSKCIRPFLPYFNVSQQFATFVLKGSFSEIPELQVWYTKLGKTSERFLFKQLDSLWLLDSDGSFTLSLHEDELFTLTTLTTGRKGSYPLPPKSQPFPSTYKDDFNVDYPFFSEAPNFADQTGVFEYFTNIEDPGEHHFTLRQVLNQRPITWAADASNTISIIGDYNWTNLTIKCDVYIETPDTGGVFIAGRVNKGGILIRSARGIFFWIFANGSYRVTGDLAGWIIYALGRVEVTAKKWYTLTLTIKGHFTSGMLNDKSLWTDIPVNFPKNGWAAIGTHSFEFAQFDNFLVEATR
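Fluorogenic HMU-b-Gal hydrolysis (0.1 mM final, pH 5.2 citrate-phosphate with 1 mg/mL sodium taurocholate; carbonate stop buffer) measures mutant GALC activity after compound treatment of live 145M-Twi Twitcher brain cells stably carrying human GALC-G270D, with wild-type GALC line alongside; activation sought.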
OvCa metastasis – blocks SKOV3ip1 adhesion and invasion in omental model. Potency, µM (top dose mostly 45.8 µM), for the others: at the highest dose activity change, negative = inhibition, most hits filed as inhibitors. SKOV3ip1-GFP adhesion/invasion on 3D omental model, fluorescence. hit rate 0.1% among 46,000;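 also: potency is read from the fitted curve at half-maximal effect; plate controls were DMSO wells for no effect and tomatine positive control wells for full effect; nearly all actives have a fitted effect of over 65% in size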
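Primary human omental fibroblast/mesothelial 3D culture pre-formed 48 h. SKOV3ip1-GFP cells added with compounds (0.36-46 umol/L), incubated 2 h RT/16 h 37 C, fixed; GFP cells quantified at 488/509 nm.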
p53null 32C tox – selectivity test: cytotoxicity in p53 null cells, permissive temperature | H1299-neo p53 null cells, ATP luminescence, 24 h, 32C | Potency, µM (top dose mostly 46.1 µM), for the others: top-dose activity change, negative = cytotoxicity, most hits filed as cytotoxic | hit rate 0.62% among 55,000;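 also: potency is read from the fitted curve at half-maximal effect; 0% = DMSO only and -100% = full killing by 100 µM tamoxifen; nearly all actives have a fitted effect of over 55% in size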
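H1299-neo (p53 null) cells, 600/well, treated 24 h at 32C with compound up to 46 uM; ATPlite luminescence viability, normalized to DMSO and 100 uM tamoxifen; AC50 by Hill fit.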
GPR32 ag – agonists of human resolvin D1 receptor DRV1 (GPR32) | hit rate 2.5% among 48,000 | activation, % at 76.9 µM | AID 1346428 | CHO-K1 GPR32 beta-arrestin PathHunter luminescence, 90 min; zero percent set by DMSO-only wells | O75388;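 active = activation of at least 60% and not above a set upper limit, about 1 call in 100 departs from these limits; inconclusive = activation of 40% to 60%, or above that upper limit; inactive = activation under 40%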; also: 0% is about no effect
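Luminescent readout of beta-Gal complementation quantifies ligand-induced beta-arrestin association with GPR32 in CHO-K1 cells; 90 min compound incubation at 37 °C, detection 1 h at room temperature.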
NTMT1 inh – NTMT1 methyltransferase inhibition; Q9BV86; NTMT1 MTase-Glo SAH luminescence, purified enzyme; Potency, µM (series often up to 114 µM), without a hit: at the top dose activity change, negative = inhibition, hits mostly inhibitors; hit rate 2.5% among 59,000; AID 1645870;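 also: potency is read from the fitted curve at half-maximal effect; plate controls were DMSO vehicle for no effect and no enzyme for full effect; nearly all actives have a fitted effect of over 65% in size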
p53null 39C kill – p53 null cell cytotoxicity, nonpermissive temperature. Potency, µM (top dose mostly 46.1 µM), inactives show top-dose activity, negative = cell killing, hits mostly cytotoxic. hit rate 0.97% among 55,000. H1299 p53-null (neo) cells, 39C, ATPlite viability, 24 h;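 also: potency is read from the fitted curve at half-maximal effect; 0% = DMSO only and -100% = full killing by 100 µM tamoxifen; nearly all actives have a fitted effect of over 50% in size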
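H1299 lung cancer cells, p53-null (H1299-neo) or expressing p53 A138V (H1299-p53A138V), were plated overnight at 37C, then exposed to compounds at up to 46 uM for 24 hr at 39C. Viability was read by ATP-based luminescence.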
Starred values were filed as active, the others as inactive; i = inactive; ? = inconclusive; / = no result given; ! = repeats disagree; [ ] = remark or other dose. Unless noted, calls follow the shape of the dose curve; as a rule, active = well fitted curve in the direction sought with a large enough effect; inconclusive = small, poorly fitted or top-dose-only effect, or another doubt; inactive = no such curve, though single readings can be large; an effect the other way counts as inactive or inconclusive.

SMILES	GALC G270D up	OvCa metastasis	p53null 32C tox	GPR32 ag	NTMT1 inh	p53null 39C kill
Cc1c(C(=O)N2CCOc3ccc(-c4ccc(N)nc4)cc3C2)ccc(S(C)(=O)=O)c1F	/	/	/	/	50.1µM*!	/
COC(=O)c1scc(-c2ccc(C)cc2)c1S(=O)(=O)Nc1cc(OC)c(OC)c(OC)c1	i	i	10.2%	-5.9	89.1µM*	-2.7%
Cc1cc(NS(=O)(=O)c2ccc(NC(=O)CCc3ccc(Cl)c(Cl)c3)cc2)no1	/	/	/	/	11.4%	/
Oc1c(C(Nc2ccccn2)c2ccccc2)cc(Cl)c2cccnc12 (stereo unspecified)	/	/	/	/	0.6%[57.5 µM]	/
COCCNc1cc(NC(=O)N2CCCc3cc(CN4CCN(C)CC4=O)c(C=O)nc32)ncc1C#N	/	/	/	/	19.9%[29.8 µM]	/
Cc1ccc(C)c(N2CCN(C(=O)c3ccc4c(c3)c(C)c(C)n4C)CC2)c1	i	28.1%	34.5%	-29.7	-5.0%	25.1µM*
O=C(Nc1cccc(NC(=O)c2ccccc2F)c1)c1ccccc1	i	-3.9%	-3.6%	?	3.3%	20.1%
Cc1ccccc1Nc1c(-c2cccc(O)c2)nc2ccc(Br)cn12	i	1.7%	-6.7%	-21.8	-7.9%	-3.5%
CC(=O)Nc1sc2c(c1-c1ccc3nc[nH]c3c1)CCNC2	/	/	/	/	50.1µM*	/
c1ccc(-c2nc(-c3ccccn3)no2)cc1	/	/	5.62µM*	/	/	7.94µM*
COc1cc(NC(=O)c2cccc(-n3cc(NC(=O)Nc4cccc(C)c4)cn3)c2)cc(OC)c1OC	/	/	/	/	3.3%[57.5 µM]	/
CC1(C)S[C@H]2[C@H](NC(=O)[C@@H](N)c3ccc(O)cc3)C(=O)N2[C@H]1C(=O)O	/	/	/	/	-7.1%	/
Cc1ccc(Cn2c(=O)n(CCCCC(=O)NCc3ccccc3Cl)c(=O)c3ccccc32)cc1	i	35.4%	-11.8%	10.4	12.0%	-10.3%
COc1cc2ncnc(Nc3cccc(O)c3)c2cc1OC	/	/	/	/	-9.5%[57.5 µM]	/
C/C(=C\Cc1c(O)c(Cl)c(C)c(C=O)c1O)CC/C=C(\C)[C@H]1CC(=O)C(C)(C)O1	/	/	/	/	-17.4%[29.8 µM]	/
CSc1n[nH]c(NCc2ccc(C)cc2)n1	/	/	20µM*	/	/	11.2µM*
O=C(Cn1c(=O)nc(-c2ccccc2)c2cc(Cl)ccc21)NCCCc1ccccc1	i	-15.9%	3.1%	94.2*	?	-3.8%
CC[C@@H]1C(=O)N(C)c2cnc(Nc3ccc(C(=O)NC4CCN(C)CC4)cc3OC)nc2N1C1CCCC1	/	-17.3%	/	/	25.1µM*!	/
COc1ccc2c(C)c(CCC(=O)NCCc3ccc(Cl)cc3)c(=O)oc2c1	/	i	-2.8%	107.5*	/	-5.4%
Cc1noc(C)c1-c1ccc(Nc2nc(-c3ccncc3)nc3ccccc23)cc1F	/	/	/	/	2.1%	/
Cc1ccc2c(c1)-c1c(cnn1CC(=O)N1CCN(c3ccccc3F)CC1)CO2	i	i	2.3%	-14.5	-15.4%	-9.2%
O=S(=O)(Nc1nc2n(n1)C(c1ccc(F)cc1)C=C(c1ccccc1)N2)c1ccccc1 (stereo unspecified)	i	6.9%	-8.0%	96.0*	-22.4%	-7.4%
O=C1CCCC2=C1C(c1cccc(Oc3ccccc3)c1)N=C(Nc1nc3ccccc3o1)N2 (stereo unspecified)	/	/	/	/	13.4%	/
Cc1ccc(N(CC(C)C)S(=O)(=O)c2nnc(NC(=O)c3cccs3)s2)cc1	i	i	3.5%	43.5	4.7%	-19.2%
COC(=O)C1=C(C)NC(C)=C(C(=O)OCCCN2CCC(c3ccccc3)(c3ccccc3)CC2)C1c1cccc([N+](=O)[O-])c1 (stereo unspecified)	i	-10.6%	/	105.3*	8.4%[57.5 µM]	/
SMILES	GALC G270D up	OvCa metastasis	p53null 32C tox	GPR32 ag	NTMT1 inh	p53null 39C kill
CCCCCn1c(=O)[nH]c2cc(C(=O)N3CCN(c4cccc(C(F)(F)F)c4)CC3)ccc2c1=O	i	-16.0%	-4.6%	60.8*	15.4%	0.6%
Cc1cccc2nc(-c3cccnc3)c(Nc3ccc(C(C)C)cc3)n12	i	?	38.6%	61.3*	6.8%	?
CC(C)(C)C(=O)Nc1ccc2nc(SCc3ccccc3)sc2c1	i	i	14.3%	120.0*	1.4%	?
CC[N+](CC)(CC)CCOc1ccc(/C=C/c2ccccc2)cc1	i	/	/	26.5	28.2µM*	/
CC(=O)c1ccc(NC(=O)C2CCC(CNS(=O)(=O)c3cccs3)CC2)cc1 (stereo unspecified)	i	-0.2%	-4.1%	107.7*	16.8%	-24.7%
O=C(O)c1ccc(Nc2nc3ccccc3n3cnnc23)cc1	i	6.9%	-9.6%	-2.7	12.6µM*	-3.7%
CCOc1ccccc1NC(=O)N1CCN(C)c2ncccc21	i	4.6%	-5.6%	4.9	89.1µM*	12.0%
COCCCNC(=O)c1ccc(Cn2c(SCc3ccc(F)cc3)nc3cccnc32)cc1	i	i	10µM*	-7.7	-19.4%	12.6µM*
Cc1ccn2c(Nc3ccc4c(c3)OCCO4)c(-c3cccs3)nc2c1	i	-16.6%	-15.9%	-2.2	12.6µM*	7.2%
COc1ccc(Cl)cc1NC(=O)CN(c1cc(C)cc(C)c1)S(=O)(=O)c1c(C)n[nH]c1C	i	56.7%	36.1%	45.1	6.1%	?
CCc1ccc2oc(NC3=NC(c4[nH]ncc4Cl)C4=C(CCCC4=O)N3)nc2c1 (stereo unspecified)	/	/	/	/	-2.5%	/
O=C(CSc1nnc(-c2cccc(S(=O)(=O)N3CCCC3)c2)n1-c1ccccc1)Nc1ccc(Cl)cc1	/	/	/	/	9.5%	/
C#C[C@]1(O)CC[C@H]2[C@@H]3[C@H](C)CC4=C(CCC(=O)C4)[C@H]3CC[C@@]21C	i	/	/	98.6*	25.1µM*!	/
COc1ccc2[nH]cc(CCNC(=O)Nc3c(C)cccc3C)c2c1	i	-9.5%	-4.7%	32.2	-4.0%	-10.8%
O=C(NCc1cccc(Cl)c1)C1CCN(c2nn3cc(-c4ccc(F)cc4)nc3s2)CC1	i	0.1%	-13.6%	62.3*	3.6%	13.5%
O=C(CSc1cn(CCNC(=O)c2c(F)cccc2F)c2ccccc12)Nc1ccc2c(c1)OCCO2	i	i	/	68.5*	0.4%	/
COc1cc(Nc2nc(-c3ccncc3)nc3ccccc23)ccc1N1CCN(C)CC1	/	/	/	/	8.91µM*	/
Cc1cccc(NC(=O)CCNS(=O)(=O)c2ccc3c(c2)CCN3C(=O)C2CC2)c1	i	i	3.8%	5.2	-8.7%	?
O=C(CCNS(=O)(=O)c1ccc2c(c1)CCN2C(=O)C1CC1)N1CCN(c2cccc(Cl)c2)CC1	i	i	12.2%	60.6*	12.3%	12.8%
